Assay outcomes: PubChem, several laboratories
AF4-AF9 inh: inhibitors of AF4 peptide binding to AF9, primary screen, biochemical, AlphaScreen, biotin-AF4 peptide, FLAG-AF9, single point; AID 651704, 2012; 350,000 tested, 0.47% active; Protein AF-9 (Homo sapiens), P42568; inhibition, % at 10 µM;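 active = every replicate reaching a set inhibition limit, whatever the replicate mean, cut at about 25% in these data; inconclusive = mean inhibition reaches that limit but some replicates miss it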
Target sequence (P42568 whole entry, looked up): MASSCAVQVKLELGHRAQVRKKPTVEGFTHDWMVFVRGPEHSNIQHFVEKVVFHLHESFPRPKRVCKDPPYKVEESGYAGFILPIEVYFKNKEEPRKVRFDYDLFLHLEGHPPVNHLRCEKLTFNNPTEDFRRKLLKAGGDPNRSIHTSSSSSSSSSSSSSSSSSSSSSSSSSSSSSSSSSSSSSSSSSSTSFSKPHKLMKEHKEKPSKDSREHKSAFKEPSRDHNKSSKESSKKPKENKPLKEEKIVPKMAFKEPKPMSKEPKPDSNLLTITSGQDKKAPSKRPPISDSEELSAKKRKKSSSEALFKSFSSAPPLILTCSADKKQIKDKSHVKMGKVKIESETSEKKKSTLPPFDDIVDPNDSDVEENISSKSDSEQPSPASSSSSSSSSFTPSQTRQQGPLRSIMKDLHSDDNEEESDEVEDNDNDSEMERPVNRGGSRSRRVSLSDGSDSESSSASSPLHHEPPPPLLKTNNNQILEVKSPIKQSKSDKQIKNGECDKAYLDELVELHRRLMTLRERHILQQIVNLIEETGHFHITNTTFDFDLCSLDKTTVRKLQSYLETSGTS
MITF act: activators of MITF-driven TRPM1 promoter reporter, primary screen, cell-based, SK-MEL-5, luciferase, single point; SK-MEL-5 TRPM1-promoter luciferase, 24 h; % of positive control, neutral wells = 0; activation, % at 12.5 µM; 300,000 tested, 0.75% active;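 active = mean activation of at least 80% with every replicate also reaching 80%; inconclusive = mean reaches 80% but some replicate falls short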
Wnt bcat act: Wnt/beta-catenin pathway activators, primary screen, cell-based, plate reader, single point; Wnt/beta-catenin reporter cell assay, activator; activation, % at 9.35 µM; 300,000 tested, 1.2% active; in the data active = activation above about 30%, passing the limit was not always enough; inconclusive = no clear call, values can overlap the other calls
FGF22 binding: binders of human FGF22 protein, primary screen, FGF22 synaptogenesis inhibitor project, biophysical, thermal shift, single point. recombinant FGF22 thermal shift, SYPRO orange fluorescence; percent of sucrose octasulfate shift, DMSO zero. 340,000 tested, 1.5% active. activity (Tm shift, normalised), % at 9.99 µM. Fibroblast growth factor 22 (Homo sapiens), Q9HCT0;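 active = mean Tm shift, scaled 0 neutral to 100 positive control, at about 1.3% or above, every replicate too, limit read from the data; inconclusive = no clear call, values can overlap the other calls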
Target sequence (Q9HCT0 whole entry, looked up): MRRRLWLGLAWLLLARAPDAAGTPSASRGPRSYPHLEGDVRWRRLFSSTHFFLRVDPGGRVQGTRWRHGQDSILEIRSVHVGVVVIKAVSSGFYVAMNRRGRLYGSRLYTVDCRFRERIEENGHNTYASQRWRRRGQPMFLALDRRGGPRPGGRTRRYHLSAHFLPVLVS
SMARCA2 activ: SMARCA2 (BRM) function activators, primary screen, cell-based, luminescence, high throughput; MG213 cells, MMTV-luciferase reporter, dexamethasone, overnight; activation, % at 9.1 µM; 370,000 tested, 1% active; AID 652017, 2013; in the data active = activation above about 7.8%
esBAF inh: Bmi1 luciferase reporter increase in mESCs, primary screen, esBAF inhibitor project, mouse ES cells, Bmi1 luciferase knock-in, single point | 24 h; 100% = twice the neutral-well signal | reporter increase, % at 12.5 µM | 350,000 tested, 2% active | AID 602393, 2012; in the data active = activation above about 40%; inconclusive = no clear call, values can overlap the other calls;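 also: a rise in the Bmi1 reporter signal indicates esBAF inhibition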
Large screens that a line does not name were inactive. Sampled rows, rich in hits. Any-hit rate of the full collection: about 4.3%.

CC(C)(C)NC(=O)CSc1nc(N)c(NC(=O)c2ccccc2F)c(=O)[nH]1	FGF22 binding 44
COc1ccccc1[N+](=O)[O-]	none (no result: AF4-AF9 inh)
CN1c2ccc(-c3ccccc3F)cc2[C@@H]2[C@@H](CCN2S(=O)(=O)c2ccccc2F)[C@H]1CO	none (no result: MITF act, Wnt bcat act, SMARCA2 activ)
[O-]/[N+](=C\c1ccccc1)c1ccccc1	none
O=C(CSc1nnnn1C1CCCCC1)Nc1ccc(F)cc1	FGF22 binding 43 (no result: esBAF inh)
Cc1c(CCOC(=O)CC23CC4CC(CC(C)(C4)C2)C3)sc[n+]1CC(=O)c1ccccc1	AF4-AF9 inh 27.1 (no result: esBAF inh)
CC(C)C(=O)Nc1ccc(-c2csc(-c3ccccc3)n2)cc1	MITF act 139, esBAF inh 71 (no result: AF4-AF9 inh, Wnt bcat act, FGF22 binding)
C[C@@H](O)C#Cc1cnc2c(c1)C(=O)N([C@@H](C)CO)C[C@H](C)[C@H](CN(C)C(=O)CN1CCOCC1)O2	none (no result: MITF act, Wnt bcat act, SMARCA2 activ)
CCOc1cc(/C=N/NC(=O)CSc2nnc(C)s2)ccc1OCc1ccccc1Cl	Wnt bcat act 52.3 (no result: esBAF inh)
Cc1noc(C)c1NC(=O)Nc1cccc2c1O[C@@H](CN(C)CC1CC1)[C@H](C)CN([C@@H](C)CO)C2=O	none (no result: MITF act, Wnt bcat act, SMARCA2 activ)
Cn1cnc(S(=O)(=O)N2[C@@H]3CNC[C@H]2C3c2ccc(-c3ccccc3)cc2)c1 (stereo partly specified)	none (no result: MITF act, Wnt bcat act, FGF22 binding, SMARCA2 activ, esBAF inh)
Cc1[nH]c2ccccc2c1/C=N\NC(=O)CNc1ccc2c(c1)OCO2	none
CCCNC(=O)N1[C@H](C#N)[C@H](c2ccccc2-c2ccc(C)cc2)[C@@H]1CO	none (no result: MITF act, Wnt bcat act, SMARCA2 activ, esBAF inh)
N#Cc1cccc(-c2ccc3c(c2)[C@H]2[C@H](CCN2C(=O)C2CCCCC2)[C@@H](CO)N3)c1	none (no result: MITF act, Wnt bcat act, SMARCA2 activ)
Cc1nn(-c2ccccc2)c(N)c1C1(O)C(=O)N(C(C)C)c2ccccc21 (stereo unspecified)	none (no result: Wnt bcat act, esBAF inh)
COc1ccc(NC(=O)Nc2ccc3c(c2)C(=O)N([C@@H](C)CO)C[C@@H](C)[C@H](CN(C)S(=O)(=O)c2cn(C)cn2)OCCCC[C@@H](C)O3)cc1	none (no result: AF4-AF9 inh, MITF act, Wnt bcat act, SMARCA2 activ)
Cc1ccc(S(=O)(=O)Oc2ccccc2[N+](=O)[O-])cc1	FGF22 binding 43.3
Cc1ccc(OCCCn2c(=O)sc3ccccc32)cc1	none (no result: AF4-AF9 inh, Wnt bcat act, FGF22 binding)
COc1ccc(CNC(=O)C/C(C)=N/NC(=O)COc2ccc(C)cc2Br)cc1	FGF22 binding 43 (no result: esBAF inh)
Cc1ccc(-c2nc3ccc(Cl)cn3c2CC2CCCCC2)cc1	none (no result: MITF act)
COc1cccc(C(=O)NCC(=O)N/N=C/c2ccc(OC(=O)c3cccs3)c(OC)c2)c1	none (no result: esBAF inh)
CN1CCN(NC(=O)c2cccc(S(=O)(=O)N3CCCCCC3)c2)CC1	none
CCC(=O)N1C[C@H](C)[C@@H](OC)CN(C)C(=O)c2cc(NC(=O)c3ccccc3)ccc2OC[C@H]1C	none (no result: MITF act, Wnt bcat act, SMARCA2 activ)
O=C(Nc1nnc(-c2ccccc2)s1)c1ccc(F)cc1	MITF act 83.7, esBAF inh 46.6
O=C(COc1cccc2cccnc12)N/N=C/c1ccccc1O	AF4-AF9 inh inconclusive (no result: esBAF inh)
COc1ccc2oc(C(=O)NCC(c3ccco3)N(C)C)c(C)c2c1 (stereo unspecified)	AF4-AF9 inh 35
Cc1noc(C)c1NC(=O)N(C)C[C@@H]1OCCCC[C@H](C)Oc2ccc(NC(=O)c3ccncc3)cc2C(=O)N([C@@H](C)CO)C[C@@H]1C	none (no result: MITF act, Wnt bcat act, SMARCA2 activ)
O=C(Cn1nc(-c2ccccc2)ccc1=O)Nc1ccc(NC(=O)c2ccccn2)cc1	FGF22 binding 44 (no result: esBAF inh)
Cc1ccccc1S(=O)(=O)NCC[C@@H]1CC[C@@H](NC(=O)C2CCC2)[C@H](CO)O1	none (no result: MITF act, Wnt bcat act, SMARCA2 activ)
NC(=O)c1cc(C(=O)c2ccccc2Cl)c[nH]1	FGF22 binding 42.9 (no result: esBAF inh)
COc1cccc(C(=O)/C=C/Nc2cc(C)ccc2O)c1	esBAF inh 62.8 (no result: AF4-AF9 inh, Wnt bcat act, FGF22 binding)
CC(C)NC(=O)N(C)C[C@@H]1Oc2ncc(C#CCc3ccccc3)cc2C(=O)N([C@@H](C)CO)C[C@@H]1C	none (no result: MITF act, Wnt bcat act, SMARCA2 activ)
COc1cccc(CNC(=O)[C@H]2[C@H](CO)[C@H]3Cn4c(cccc4=O)[C@@H]2N3C(=O)C2CC2)c1	none (no result: MITF act, Wnt bcat act, SMARCA2 activ)
O=C(COc1ccc(Br)cc1Br)NC(=O)NC1CCCC1	MITF act 104 (no result: esBAF inh)
COc1ccc(C2CC(=O)C(c3ccc(C(F)(F)F)cc3)=CN2Cc2ccccc2)cc1 (stereo unspecified)	none (no result: AF4-AF9 inh, MITF act, esBAF inh)
CN1CCSc2ccc(C(=O)NCc3ccccc3F)cc21	none
Cc1c(Cl)c([N+](=O)[O-])nn1CC(=O)NCc1ccco1	none (no result: AF4-AF9 inh, Wnt bcat act, FGF22 binding)
O=C(COc1ccc2ccccc2c1Br)Nc1cccnc1	MITF act 114.2
Cc1ccc(NC(=S)c2ccc3ccccc3n2)c(C)c1	esBAF inh 53
O=C(COc1ccc(S(=O)(=O)N2CCOCC2)cc1Cl)N1CCCC1	AF4-AF9 inh 42 (no result: MITF act)
Cn1cc(Cl)c(C(=O)OCC(=O)Nc2nc(-c3ccc(Br)cc3)cs2)n1	esBAF inh 61.1 (no result: AF4-AF9 inh, FGF22 binding)
O=C(Cc1ccc(F)cc1)NC1CCSC1=O (stereo unspecified)	FGF22 binding 43 (no result: esBAF inh)
C/C=C/c1cnc2c(c1)C(=O)N([C@@H](C)CO)C[C@@H](C)[C@H](CN(C)S(=O)(=O)c1cccs1)O2	none (no result: MITF act, Wnt bcat act, SMARCA2 activ, esBAF inh)
CCCC(=O)Nc1ccc2c(c1)C(=O)N(C)[C@@H]1CC[C@@H](CC(=O)NCCCN(C)C)O[C@@H]1CO2	none (no result: MITF act, Wnt bcat act, SMARCA2 activ)
O=C(Nc1ccc(Cl)cc1)N1CCc2ccccc2C1	esBAF inh 48
O=C(Nc1ccc(Br)cc1)Nc1ccccc1Cl	MITF act 82, Wnt bcat act 31, esBAF inh inconclusive
COc1ccc(-c2csc(NC(=O)CC(C)C)n2)cc1	Wnt bcat act 53 (no result: AF4-AF9 inh, FGF22 binding, esBAF inh)
CO[C@H](CN(C)C(=O)c1cnccn1)[C@H](C)CN([C@@H](C)CO)S(=O)(=O)c1ccccc1	none (no result: MITF act, Wnt bcat act, SMARCA2 activ)
COc1ccc(OCC(=O)Nc2ccccc2Cl)cc1	none (no result: esBAF inh)
Cc1cc(C)n(CC(C)NC(=O)c2cc(COc3ccc(F)c(F)c3)on2)n1 (stereo unspecified)	esBAF inh 62.4
O=C(c1cccc(S(=O)(=O)NCc2ccccc2)c1)N1CCN(c2ccc(F)cc2)CC1	AF4-AF9 inh 26
Cc1cc(NC(=O)c2ccc3[nH]c(C)c(C)c3c2)ccn1	none
O=C(COc1ccccc1[N+](=O)[O-])Nc1cccnc1	Wnt bcat act inconclusive, esBAF inh 45.2
O=C(NCCO)c1cccc(Cl)c1	none (no result: AF4-AF9 inh, MITF act, Wnt bcat act, FGF22 binding)
COc1ccccc1CC(=O)NNC(=O)c1cccs1	FGF22 binding 43.7
CCCc1cc(C(=O)Nc2ccccc2SC)no1	esBAF inh 51 (no result: MITF act)
NC(=O)[C@H]1CC2(CC(c3cccc(NC(=O)c4ccccc4)c3)=NO2)CN1C(=O)[C@H]1CCC(=O)N1 (stereo partly specified)	Wnt bcat act 53
CCOC(=O)Nc1ccc2c(c1)C(=NNC(N)=S)c1ccccc1-2	none
Cc1ccc(Nc2ncnc3c2oc2ccccc23)cc1	esBAF inh 47 (no result: AF4-AF9 inh, Wnt bcat act, FGF22 binding)
COc1cc(C(=O)Nc2ccc3c(c2)Cc2ccccc2-3)cc(OC)c1OC	FGF22 binding 43 (no result: esBAF inh)
O=C(/C=C/c1ccccc1)NCC(=O)N/N=C/c1ccccc1[N+](=O)[O-]	FGF22 binding 43 (no result: esBAF inh)
CNS(=O)(=O)c1cccc(C(=O)Nc2cccnc2)c1	none (no result: AF4-AF9 inh, MITF act, Wnt bcat act, FGF22 binding)
